Assay outcomes deposited in PubChem BioAssay by University of Kansas High Throughput Screening Laboratory.
Pf apPOL block = Pf-apPOL DNA polymerase inhibition | inhibition, % at 10 µM | actives 0.25% (n = 210,000) | AID 1794808 | Recombinant Pf-apPOL, molecular beacon fluorescence, 1.5 h
mHTT-CaM PPI inh = inhibitors of human mutant huntingtin-calmodulin interaction; actives 3.6% (n = 190,000); AID 1671202; P42858; inhibition, % at 15 µM; AlphaScreen His-mHTT/GST-CaM binding, luminescence
Of the large screens only hits and unclear results are named; the others gave an inactive call. Only a selection was taken, and hits are over-represented in it overall. Cut-off read from the data, not from the text of the source: active = inhibition above about 50%; inactive = the rest.

CCc1cccc(NC(=O)c2ccc3c(c2)OCO3)c1	none
CC(C)c1noc(-c2cccnc2N2CCCN(Cc3ccccc3Cl)CC2)n1	mHTT-CaM PPI inh 61
N#CC1=C(N)OC(C2CC2)=C(n2cnc([N+](=O)[O-])n2)C1c1ccccc1 (stereo unspecified)	none
CC(=O)n1cc(C(C[N+](=O)[O-])SCCNC(=O)c2ccco2)c2ccccc21 (stereo unspecified)	none
Cc1cc(C)nc(SCc2cc(=O)c(OC(=O)c3cc4ccccc4o3)co2)n1	mHTT-CaM PPI inh 92
O=C1c2ccccc2C(=O)C1C1(C2C(=O)c3ccccc3C2=O)C(=O)Nc2ccccc21	none
Cn1c(=O)n(C)c2cc(/C=C(\C#N)c3nc4ncc(Br)cc4[nH]3)ccc21	none
Cc1ccccc1Cc1c(C)nc2c(C(=O)NCc3ccc(F)cc3)cnn2c1C	none
NNc1ccc2c(Cl)cc(Cl)c(O)c2n1	mHTT-CaM PPI inh 100
O=C(O)C1Nc2ccc([N+](=O)[O-])cc2C2C=CCC12 (stereo unspecified)	none
Cc1ccc(C2CC(c3ccccc3)n3nnnc3N2)cc1 (stereo unspecified)	none
COc1ccccc1CNS(=O)(=O)c1ccc2[nH]c(=O)sc2c1	none
Cc1ccccc1-n1nc2c(c1NC(=O)CSCc1ccccc1)CSC2	mHTT-CaM PPI inh 81
NC(=O)c1c(NC(=O)C2CCCN(C(=O)c3ccco3)C2)sc2c1CCCC2 (stereo unspecified)	mHTT-CaM PPI inh 73.0
c1cncc(C(N2CCOCC2)N2CCOCC2)c1	none
COc1ccc(NC(=O)CN(c2cccc([N+](=O)[O-])c2)S(C)(=O)=O)cc1Cl	Pf apPOL block 65
COCCCNC(=O)C1(C)CCC(=O)N1Cc1ccccc1F (stereo unspecified)	none
CC(C)(C)c1cc(C(=O)O)cc(C(C)(C)C)c1O	none
Oc1cccc(CNc2ccc3[nH]ncc3c2)c1	mHTT-CaM PPI inh 76.9
O=C1C(Nc2cccc(C(F)(F)F)c2)=C(N2CCCCC2)C(=O)c2ccccc21	mHTT-CaM PPI inh 99.0
Cn1cc2c3c(cccc31)CN(C(=O)Cc1cccc(F)c1)CC2	mHTT-CaM PPI inh 53
CC1=NOC(=O)/C1=C/c1ccccc1OCc1ccccc1F	none
O=C(CN1CCc2ccccc2C1C(=O)N1CCCCC1)NCc1ccc(Cl)cc1 (stereo unspecified)	none
N#CC1=C(N)OC(c2ccccc2)=C(n2cnc([N+](=O)[O-])n2)C1c1ccccc1 (stereo unspecified)	mHTT-CaM PPI inh 75
COCCC1CCN(C(=O)c2ccc(C(F)(F)F)cc2)CC1	none
Cc1nc(C(=O)NCCCN2CCCc3ccccc32)c(C)n1C1CCN(C)CC1	mHTT-CaM PPI inh 96.9
O=C(Nc1ccccn1)c1cc(Br)ccc1Cl	none
Cc1ccc(NC(=O)N2CCC3(CC2)Nc2cc(F)ccc2-n2cccc23)c(C)c1	none
Cc1ccccc1CC(=O)Nc1cc(-c2cccs2)no1	none
O=C(c1ccc(F)cc1)N1CCC(CCOc2ccccc2F)CC1	none
O=[N+]([O-])c1c(Cl)cc(O)c2c1C1C=CCC1C(C1CC=CCC1)N2 (stereo unspecified)	mHTT-CaM PPI inh 80
COC(=O)c1ccc(NC(=O)Cn2nnc(C(=O)OC)c2C(=O)OC)cc1	none
Cc1ccc2[nH]cc(CCN3CC(C(=O)Nc4ccccc4C)CC3=O)c2c1 (stereo unspecified)	none
O=C(c1ccc(F)cc1)N1CCCC2(CC(c3ccncc3)=CO2)C1 (stereo unspecified)	none
Nc1nc2n(n1)C(c1ccccc1)CC(c1ccccc1Cl)N2 (stereo unspecified)	none
O=C(NCc1cccs1)Nc1ccc2c(c1)CCCN2C(=O)C1CC1	none
COc1ccc(C2Nc3ccc(Br)cc3C3C=CCC32)cc1[N+](=O)[O-] (stereo unspecified)	mHTT-CaM PPI inh 86
COc1ncc(C(=O)NCc2ccc(C(C)C)cc2)cn1	none
COc1ccc(-c2cc3nc4c(c(=O)n3[nH]2)CN(C(=O)NCc2ccc(F)cc2)CC4)cc1	mHTT-CaM PPI inh 58
COc1cc(/C=C2\C(=O)ON=C2C)cc(Cl)c1OCc1ccc(F)cc1	mHTT-CaM PPI inh 74.0
CC1CN(C(=O)Cc2ccccc2F)CC1c1nc(-c2ccccc2)no1 (stereo unspecified)	none
Cc1ccc(-c2cc(C(C)(C)C)nc(N)c2C#N)cc1	none
CCc1cccc(NC(=O)C2CCN(c3cc(=O)n(C)c(=O)n3C)CC2)c1	mHTT-CaM PPI inh 66
COc1ccc(NC(=O)c2cn3c(n2)CCCC3)cc1F	none
Cc1c(NS(=O)(=O)c2ccc(F)cc2)cccc1[N+](=O)[O-]	none
Cc1ccc(S(=O)(=O)N2CC=C(c3cn(C)c4ncccc34)CC2)cc1Cl	mHTT-CaM PPI inh 64.8
O=C(/C=C1\Sc2ccccc2NC1=O)NCCCN1CCN(c2ccc(F)cc2)CC1	mHTT-CaM PPI inh 74
Cc1c(C(=O)Nc2c3c(nn2C(C)(C)C)CSC3)cccc1[N+](=O)[O-]	mHTT-CaM PPI inh 92
Cc1c(C(=O)NC2CCCC(C)C2C)sc2ncnc(N3CCOCC3)c12 (stereo unspecified)	none
Cc1csc2sc(C=C(C#N)S(=O)(=O)c3ccc(Cl)cc3)c(C)c12	none (no result: mHTT-CaM PPI inh)
CCCn1c(C2CCN(C(=O)c3ccsc3)C2)nc2cccnc21 (stereo unspecified)	none
O=C(NC(Nc1ccc(Cl)cc1)C(=O)c1ccccc1)c1cccs1 (stereo unspecified)	mHTT-CaM PPI inh 81
COc1ccc(Oc2ccc(N)cc2)cc1	none
O=C1c2ccccc2C(=O)c2c1oc1c3c(ccc21)OCN(Cc1ccccc1)C3	none
Oc1cccc(CN2CCN(C/C=C/c3ccccc3)CC2)c1	none
CCOc1ccc(N2C(=O)CS/C2=C(\C(Cl)=C(Cl)Cl)[N+](=O)[O-])cc1	mHTT-CaM PPI inh 57
Cc1ccc(Nc2nc(-c3ccccc3)cs2)cc1C	mHTT-CaM PPI inh 73
COc1ccc(C2CC(c3cccc(C)c3)n3nc(N)nc3N2)cc1 (stereo unspecified)	none
O=S(=O)(c1cccn2cnnc12)N(Cc1ccccc1F)c1ccc(F)c(F)c1	mHTT-CaM PPI inh 61
O=C1C(=O)N(C(c2ccccc2)c2ccc(Cl)cc2)c2ccccc21 (stereo unspecified)	mHTT-CaM PPI inh 93.0
CN(CC(=O)N1N=C(c2cccn2C)CC1c1ccc(Cl)cc1)C(=O)C1CCC1 (stereo unspecified)	none
O=c1oc2c(-c3ccccc3[N+](=O)[O-])cc(O)cc2s1	mHTT-CaM PPI inh 61
Cc1ccc2c(c1)NC1(CCN(C(=O)c3cccc(F)c3)CC1)c1cccn1-2	mHTT-CaM PPI inh 62
CC(C)(C)N=C1Nc2ccccc2CNC12CCN(C(=O)c1ccncc1)C2 (stereo unspecified)	none
Cc1cccc(NC(=O)c2sc3[nH]c(=O)c(C(=O)O)cc3c2N)c1C	none
CSc1ccc(/C=C2\C(=O)Nc3ccc(Br)cc32)cc1	none
O=C(NCC1(c2cccs2)CCOCC1)c1ccc(Cl)c(Cl)c1	none
Cc1noc(-c2cccc(C(F)(F)F)c2)c1C(=O)N(C)Cc1ccccc1	none
O=C(NCCCN1CCCCCC1)c1ccc2c(c1)NC(=O)C1CCCCN21 (stereo unspecified)	none
CC(=O)N1CCN(c2cc(C)ccc2C)C(=O)C1C (stereo unspecified)	none
CN(Cc1ccccc1)Cc1cc(=O)n2[nH]c(-c3cccc(Cl)c3)cc2n1	none
CN1C(=O)C(=O)C(=C(O)c2ccc(Br)cc2)C1c1ccccc1 (stereo unspecified)	none
CCC(C)NC(=O)Cc1c[nH]c2ncccc12 (stereo unspecified)	none
CCOc1ccc(NS(=O)(=O)c2ccc(NS(=O)(=O)c3ccccc3)cc2)cc1	none
